Screen size: about 330,000 compounds; about 10,000 (3%) were called active. This is one part of a sample in which actives are shown more often than they occur.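 The calls were made as follows: active = inhibition of at least 50% at 8 µM in the primary screen; inactive = the rest.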
Target: Protein Mdm4 (Homo sapiens) + E3 ubiquitin-protein ligase Mdm2 (Homo sapiens) (UniProt O15151+Q00987)
Assay: inhibitors of human Mdm2-MdmX association, primary screen, cell-based, luminescence, split luciferase, SaOS-2, uHTS (AID 485346)
Conditions: SaOS-2 split-luciferase Mdm2/MdmX complementation, at 8 µM, active compounds read high

Protein Mdm4 (Homo sapiens) + E3 ubiquitin-protein ligase Mdm2 (Homo sapiens), sequence (O15151 whole entry, looked up): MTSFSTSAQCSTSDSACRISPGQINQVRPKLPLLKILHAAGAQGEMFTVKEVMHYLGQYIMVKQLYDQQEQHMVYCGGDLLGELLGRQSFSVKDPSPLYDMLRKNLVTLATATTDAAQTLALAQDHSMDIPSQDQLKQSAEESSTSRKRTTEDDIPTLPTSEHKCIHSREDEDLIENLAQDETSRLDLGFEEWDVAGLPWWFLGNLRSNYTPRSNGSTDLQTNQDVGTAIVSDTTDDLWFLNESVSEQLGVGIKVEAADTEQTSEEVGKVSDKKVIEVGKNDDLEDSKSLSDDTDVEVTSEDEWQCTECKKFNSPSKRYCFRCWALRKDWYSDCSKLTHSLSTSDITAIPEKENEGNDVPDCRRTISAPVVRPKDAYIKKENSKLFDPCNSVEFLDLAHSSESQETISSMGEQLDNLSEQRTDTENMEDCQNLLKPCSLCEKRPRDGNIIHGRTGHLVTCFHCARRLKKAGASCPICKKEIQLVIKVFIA
Protein Mdm4 (Homo sapiens) + E3 ubiquitin-protein ligase Mdm2 (Homo sapiens), sequence (Q00987 whole entry, looked up): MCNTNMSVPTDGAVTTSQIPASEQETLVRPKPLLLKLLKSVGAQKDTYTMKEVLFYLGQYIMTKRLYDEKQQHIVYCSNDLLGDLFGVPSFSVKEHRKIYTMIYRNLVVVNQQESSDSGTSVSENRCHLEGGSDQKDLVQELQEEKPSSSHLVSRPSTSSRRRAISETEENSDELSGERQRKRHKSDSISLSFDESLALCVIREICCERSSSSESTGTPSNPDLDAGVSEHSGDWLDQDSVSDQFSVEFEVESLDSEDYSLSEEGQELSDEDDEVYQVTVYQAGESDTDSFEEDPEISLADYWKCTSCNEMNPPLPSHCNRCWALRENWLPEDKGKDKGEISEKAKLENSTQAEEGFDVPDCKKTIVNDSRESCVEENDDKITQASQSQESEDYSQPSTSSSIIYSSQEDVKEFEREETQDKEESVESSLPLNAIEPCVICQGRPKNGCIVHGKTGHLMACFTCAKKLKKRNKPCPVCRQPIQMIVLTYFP

inhibition, inactive:
COc1cc(C)cc(CN2CCC(Cc3ccccc3)CC2)c1O -29.4%
C=CCC[C@@H](Cc1ccc(F)cc1)C(=O)OC[C@@H](C)NC(=O)[C@H](CC=C)CC(=O)N(CCO)Cc1ccccc1 24%
C[C@H](NC(=O)OC(C)(C)C)c1nnc(SCC(=O)Nc2ccc(Br)cc2)o1 18.7%
CCOc1ccc(CN2CCC(n3nccc3NC(=O)C3CC3)CC2)cc1CO 20%
CCc1nc2sc(C(=O)O)c(N)c2c2c1CCCC2 -3.57%
COCCSc1nnc(NC(=O)CCS(=O)(=O)Cc2ccccc2)s1 25.9%
CC(C)CCN1C(=O)c2ccc(C(=O)Nc3cccc(S(N)(=O)=O)c3)cc2C1=O 7.02%
COC(=O)NC1(C(F)(F)F)NC(=O)N(C2CCCCC2)C1=O (stereo not drawn) -5.21%
O=C(Nc1ccnn1C1CCN(C/C=C/c2ccc(F)cc2)CC1)C1CCCC1 22.3%
Cc1ccc(C(CC(=O)O)NC(=O)c2ccc(S(=O)(=O)N3CCCC3)cc2)cc1 (stereo not drawn) 23.9%
O=C(Cc1ccccc1)Nc1cccc(NC(=O)c2ccccc2)c1 4.35%
O=C(Nc1cc(Cl)ccc1N1CCOCC1)c1ccc(N2CCCC2=O)cc1 12.9%
O=C(Nc1cc(Cl)cc(Cl)c1)C(NCCCO)c1ccccc1 (stereo not drawn) 14.1%
Cc1cccc(Nc2nc(-c3ccccc3)cs2)n1 -222%
CN(C(=O)c1cccc(NC(=O)Cc2ccc([N+](=O)[O-])cc2)c1)C1CCC1 15.3%
O=C(COC(=O)c1ccccc1Cl)NC1CCCCCCC1 4.18%
CCOC(=O)Cn1c(-c2cccnc2Cl)nc2ccccc21 -0.413%
Cc1ccc(-c2cc(=O)[nH]c(NCc3ccccc3)n2)cc1 -3.28%
C[n+]1cc(-c2ccccc2)oc1-c1ccccc1 -21.5%
COC(=O)c1ccccc1NC(=O)CSc1nnnn1C -3.43%
C=CCNC(=S)NNc1ncnc2sc3c(c12)CC(C)(C)OC3 10.5%
O=C(NNC(=O)c1cc(S(=O)(=O)N2CCCCC2)ccc1Cl)c1ccccc1O 16.6%
O=c1c(-c2cccc(Cl)c2)c[nH]n1-c1ccccc1 -13.8%
CN(C)c1ccc(C=C2C(=O)OC3(CCCC3)OC2=O)cc1 -3.25%
O=C(COC(=O)CNC(=O)C1CCCCC1)NCc1ccccc1 17.1%
COc1ccc2nc(NC(=O)NC3CCCCC3)sc2c1 -142%
COc1cccc(NC(=O)c2cc(S(=O)(=O)N3CCc4ccccc43)cn2C)c1 32%
Cc1nc2c(C(=O)NCc3cccs3)cnn2c(C)c1Cc1ccc(F)cc1 5.96%
Cc1ccccc1CN1C(=O)c2ccccc2Sc2ccc(C(=O)NCCCN3CCOCC3)cc21 24.3%
Cc1ccc(Cl)c(NC(=O)CN(C)CC(=O)Nc2ccc(F)c(F)c2F)c1Cl -0.971%
CC(=O)Nc1ccc(S(=O)(=O)Nc2ccc(N3CCOCC3)c(F)c2)cc1 -7.04%
COc1cc(C(C(=O)NC2CCCC2)N(Cc2ccccc2)C(=O)c2snc(C(N)=O)c2N)ccc1O (stereo not drawn) 21.6%
CC(NC(=O)c1ccccc1F)c1cccc2ccccc12 (stereo not drawn) 3.89%
Cn1c(Nc2cccc(Cl)c2)nc2ccccc21 -18.1%
C=CCn1c(CNS(=O)(=O)c2ccc(Br)cc2)nnc1SC 20.2%
COC(=O)CN1C(=O)[C@H]2[C@@H](/C=C/c3ccccc3)N3C(=O)CN(CC4CC4)C(=O)[C@@]3(Cc3ccccc3)[C@H]2C1=O -8.09%
Cc1nnc(NC(=O)c2ccc3nccnc3c2)s1 6.88%
O=c1cc(C(F)(F)F)[nH]c(=O)n1C1CCCCC1 -23.2%
CCCCCCSc1ccc(-c2nc3ccc(Cl)cn3c2NCc2ccccc2)cc1 -24.5%
COc1ccc(/C=C/c2c(-c3cccc(C)c3)oc3ccc(-c4ccc5c(c4)OCO5)cc23)cc1 6.97%
CN(c1ccc(OCC(=O)NC2=NCCS2)cc1)S(=O)(=O)c1ccc(F)cc1 -19.2%
Cc1cccc(C(=O)Nc2ccccc2-c2nnn(CC(=O)Nc3ccc4c(c3)OCCO4)n2)c1 15.2%
Nc1nc(COC(=O)CCC(=O)c2ccc(Cl)cc2)nc(Nc2ccccc2)n1 -9.75%
O=C(CN1CCN(C2CCCCC2)CC1)Nc1ccccc1N1CCCCC1 20%
CCN(CC)CCCNC(=O)CCc1ccccc1 27.2%

inhibition, active:
COc1ccc(C2CC(c3ccccc3)=NN2C(=O)c2ccc(Cl)c([N+](=O)[O-])c2)cc1 (stereo not drawn) 88.8%
Cc1nn(-c2ccccc2)c2sc(C(=O)N(Cc3ccco3)C(C)C(=O)NC(C)(C)C)cc12 (stereo not drawn) 50.9%
Cc1cc(NC(=O)/C=C/C(=O)N(c2ccccc2C)C(C(=O)NC2CCCC2)c2ccc(F)cc2)no1 (stereo not drawn) 63.1%
O=S(=O)([N-]c1nc2ccccc2nc1-[n+]1ccc(Cc2ccccc2)cc1)c1ccc(Br)s1 71.9%
Cc1cccc(-c2nc3ccc(C(=O)NCCN4CCN(C)CC4)cc3nc2-c2cccc(C)c2)c1 93.2%
O=C(N/N=C\c1cc2c(cc1Cl)OCO2)c1ccc(Br)s1 87.3%
O=C(Nc1ccc2c(c1)OCCO2)C1CCCC1 55%
CCc1nc2sc3c(Cl)ncnc3c2c2c1CCCC2 64.4%
CC1(C)CCSC(/C=C/c2ccccc2)=N1 85.2%
CCCCCCC(=O)N(O)C1CC(=O)N(c2ccccc2)C1=O (stereo not drawn) 61.2%
O=C1N/C(=C/c2cccn2-c2ccccc2)C(=O)N1c1cccc(Cl)c1 53.8%
Cc1cc(=O)oc2cc(OCC3CC(c4ccccc4Cl)=NO3)ccc12 (stereo not drawn) 63.9%
C=CCN(CC=C)S(=O)(=O)c1ccc(C(=O)Nc2nc3c(s2)CCc2ccccc2-3)cc1 58.5%
